PubChem BioAssay AID504834 (National Center for Advancing Translational Sciences (NCATS), 2011)
About 22,000 (6.9%) of roughly 320,000 compounds were called active. Entries that show only a call come without a potency. Inconclusive results (about 27%) are left out. The call rests on the fitted dose curve; in most records, active means well fitted inhibition curve with a large enough effect; inconclusive means small, poorly fitted or top-dose-only effect, or another doubt; inactive means no such curve, though single readings can be large or run the other way. For the sample, actives were picked, then their nearest neighbours and some compounds at random.
Potency means the concentration at half of the fitted maximal effect.

Experiment: Primary qHTS for delayed death inhibitors of the malarial parasite plastid, 96 hour incubation
Settings: P. falciparum luciferase reporter growth; series mostly up to 28.7 µM
How it was run: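 Compounds incubated with erythrocytes infected by luciferase-expressing P. falciparum (2% hematocrit, 0.05% parasitemia final) for 96 hours, 37 C in 5% CO2. Growth inhibition scored as decreased luciferase luminescence.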
With `CCSc1nnc(SCC(=O)NNC(=O)c2ccccc2F)s1` the Potency was “inactive”. With `Cc1ccc(C(=O)NCCNC(=O)c2cnccn2)cc1` the Potency was “inactive”. In the case of `Cc1c(NC(=O)CSCc2ccccc2)cccc1C(=O)O`, the Potency was 10.4 µM (active). For `CC(NC(=O)C(C)(C)C)C(c1cccs1)N1CCN(Cc2ccccc2)CC1` (stereo not given), the Potency was “inactive”. For `Cc1cccc(NC(=S)NCCc2ccc(Cl)cc2)c1C`, the Potency was “inactive”. In the case of `CCCc1cc(=O)oc2c(C)c(OCC(=O)Nc3ccccn3)ccc12`, the Potency was “inactive”. For `O=C(NCCS(=O)(=O)N1CCN(c2ccccc2F)CC1)c1ccc(Br)o1`, the Potency was “inactive”. In the case of `COC(=O)c1ccc2ccccc2c1OC1OC(CO)C(O)C(O)C1NC(C)=O` (stereo not given), the Potency was 10.4 µM (active). With `NC(=O)c1nsc(C(=O)N(CCCN2CCOCC2)C(C(=O)NC2CCCCC2)c2ccc(Cl)cc2)c1N` (stereo not given) the Potency was “inactive”. In the case of `CC(C)c1cc(CN2CCOCC2)cc(C(C)C)c1O`, the Potency was 10.4 µM (active). In the case of `O=C(Nc1cccc(-c2cscn2)c1)C1CCN(Cc2ccsc2)CC1`, the Potency was “inactive”. For `Cc1ccc(Cn2c(SCC(=O)N/N=C/c3ccccc3OCC(=O)O)nc3ccccc32)cc1`, the Potency was “inactive”. With `COC(=O)c1ccc(C23CC4(C2)[C@H](CN(Cc2cccnc2)[C@@H]4c2ccccc2)C3c2ccc(Cl)nc2)cc1` (stereo not given in full) the Potency was 2.33 µM (active). With `C/C(CC(=O)NCc1ccc(Cl)cc1)=N\NC(=O)COc1ccc(C)cc1Br` the Potency was “inactive”. In the case of `CC(=O)c1cccc(NC(=S)N2CCN(S(C)(=O)=O)CC2)c1`, the Potency was “inactive”. For `Cc1ccc(S(=O)(=O)NCC(=O)N(CC(=O)NCC2CCCO2)c2cccc(F)c2)cc1` (stereo not given), the Potency was “inactive”. For `COc1ccc(-c2c(C#Cc3ccccc3)c3ccccc3n2C)cc1`, the Potency was 6.57 µM (active). For `CC1CN(C(=S)Nc2ccc(S(N)(=O)=O)cc2)CC(C)O1` (stereo not given), the Potency was “inactive”. In the case of `CC(=O)c1ccc(N2CCN(C(=O)CCNC(=O)Cn3ccc4ccccc4c3=O)CC2)cc1`, the Potency was “inactive”. In the case of `COc1cccc(CNC(=O)C(=O)NCCC2CCCCN2S(=O)(=O)c2ccc(C)cc2)c1` (stereo not given), the Potency was 10.4 µM (active). With `CCOC(=O)C(C)n1cnc2c(nnn2-c2ccc(F)cc2)c1=O` (stereo not given) the Potency was “inactive”. In the case of `CN1CCN(CC(=O)Nc2sc3c(c2C#N)CCC(C(C)(C)C)C3)CC1` (stereo not given), the Potency was “inactive”. For `COCCN(Cc1ccccc1)C(=O)Cc1ccc(S(=O)(=O)N2CCOCC2)s1`, the Potency was 9.28 µM (active). With `Cc1cnc(C)c(N2CCN(C(=O)C3CCC(=O)N(CCc4cccc(F)c4)C3)CC2)n1` (stereo not given) the Potency was 14.7 µM (active). In the case of `COc1ccc(N2CC(C(=O)NCCS(=O)(=O)N3CCN(c4ccccc4)CC3)CC2=O)cc1` (stereo not given), the Potency was “inactive”. With `O=C(Nc1ccc(N2CCCCC2)cc1)c1cc(S(=O)(=O)N2CCOCC2)ccc1F` the Potency was “inactive”. In the case of `COc1ccc(CNC(=O)c2ccc3oc(C(C)C)nc3c2)cc1`, the Potency was “inactive”. With `O=C(C[n+]1ccccc1)N/N=C/c1ccc(O)cc1` the Potency was “inactive”. In the case of `CCN(Cc1ccccc1)S(=O)(=O)c1cc2c3c(c1)CCN3C(=O)CC2`, the Potency was “inactive”. In the case of `O=C(c1cc(=O)c2ccccc2o1)N1CCN(c2ccccc2)CC1`, the Potency was “inactive”. In the case of `COc1ccc(C(=O)C2CCCN(C(=O)c3cnsn3)C2)c(C)c1` (stereo not given), the Potency was “inactive”. With `CS(=O)(=O)c1ccc(Cl)c(NC(=O)COC(=O)c2cccc(S(=O)(=O)N3CCCC3)c2)c1` the Potency was “inactive”. With `CC1CN(C(=O)CCC(=O)NCc2cccnc2)c2ccccc2O1` (stereo not given) the Potency was “inactive”. For `Cn1ccc(=Nc2ccc(NC(=O)c3ccc(N=c4ccn(C)c5ccc([N+](=O)[O-])cc45)cc3)cc2)cc1`, the Potency was 0.165 µM (active). In the case of `CCOC(=O)N1CCN(Cc2nc3cc(NC(=O)CC)ccc3n2CC)CC1`, the Potency was “inactive”. In the case of `Cc1ccccc1OC(=O)Cn1c(C(F)(F)F)nc2ccccc21`, the Potency was “inactive”. For `CC(=O)Nc1ccc(NC(=O)C(NS(=O)(=O)c2ccc3c(c2)OCCO3)C(C)C)cc1` (stereo not given), the Potency was “inactive”. For `O=C(O)COCC(=O)NCc1csc2ccc(Cl)cc12`, the Potency was “inactive”. In the case of `O=C(O)c1ccc(-n2nc(-c3ccccc3)c3ccccc3c2=O)cc1`, the Potency was “inactive”. For `CC(NC(=O)c1ccc(S(=O)(=O)Nc2ccccc2)cc1)c1ccc(S(N)(=O)=O)cc1` (stereo not given), the Potency was “inactive”. In the case of `COc1ccccc1-c1nn(Cc2ccccc2)cc1C(=O)N1CCN(c2ncccn2)CC1`, the Potency was 13.1 µM (active). For `CCCc1c(C(=O)O)cnn1-c1ccc(Cl)cc1`, the Potency was “inactive”. In the case of `CCN(CC(=O)N1CCCC1)S(=O)(=O)c1ccc(F)cc1`, the Potency was “inactive”. With `COc1ccc(S(=O)(=O)N2CCOC2CNC(=O)C(=O)NCc2ccncc2)cc1OC` (stereo not given) the Potency was “inactive”. With `CCN(CC)C(=O)c1ccc(O)c(OC)c1` the Potency was “inactive”. For `Cc1cc(C)n2nc(SCC(=O)NC(=O)NCc3ccco3)nc2n1`, the Potency was “inactive”. For `COc1ccc(CN2CCN(c3ccccc3F)CC2)c(OC)c1`, the Potency was “inactive”. In the case of `CCN1C(=O)c2cccc3c(S(=O)(=O)Nc4ccccc4O)ccc1c23`, the Potency was “inactive”. With `CCc1ccc(C2C(C#N)=C(N)Oc3n[nH]c(CC(=O)OC)c32)cc1` (stereo not given) the Potency was “inactive”. For `O=C(Nc1cccc2ccccc12)N1CCC2(CC1)OCCO2`, the Potency was “inactive”. For `Cn1c(SCC(=O)NC2CCCCC2)nnc1-c1ccc(N)cc1`, the Potency was “inactive”. With `C[n+]1cc(-c2ccccc2)oc1-c1ccccc1` the Potency was “inactive”. For `CN(Cc1ccccc1)C(=O)C1CCCN(c2ncnc3c2nc2n3CCCCC2)C1` (stereo not given), the Potency was 14.7 µM (active). For `Cc1ccc(C(=O)Nc2ccn(C)n2)cc1`, the Potency was “inactive”. With `Cc1cccc(N(Cc2ccccc2)C(=O)c2cc(S(=O)(=O)N3CCOCC3)ccc2F)c1` the Potency was 11.7 µM (active). With `O=C(Nc1ncccc1O)c1ccc(S(=O)(=O)N2CCCCCC2)cc1` the Potency was 5.22 µM (active). With `CCCn1c(CCNc2nc(-c3ccc(OC)cc3)cs2)nc2ccccc21` the Potency was 11.7 µM (active). For `Cc1ccc(-c2nc(CSCC(=O)NC3CCN(Cc4ccccc4)CC3)c(C)o2)cc1`, the Potency was “inactive”. For `O=C1CCN(Cc2ccc([N+](=O)[O-])cc2)CCN1[C@H](CO)Cc1ccccc1`, the Potency was “inactive”. For `CC(CC(=O)Nc1ccc(F)cc1F)S(=O)(=O)c1ccc2c(c1)NC(=O)CO2` (stereo not given), the Potency was 6.57 µM (active). For `COCC1CCCN(C(=O)c2ccc3oc(C(C)C)nc3c2)C1` (stereo not given), the Potency was “inactive”. With `Cc1cccc(OCC(=O)NCCCNC(=O)c2ccccn2)c1` the Potency was “inactive”. In the case of `CSc1nnc(NC(=O)c2nc(S(=O)(=O)Cc3ccc(C)cc3)ncc2Cl)s1`, the Potency was “inactive”. In the case of `CCOC(=O)c1ccc(NC(=O)c2ccc(NC(=O)C3CCCO3)cc2)cc1` (stereo not given), the Potency was “inactive”. For `Cc1ccc(NC(=O)CSc2nn3c(=O)c(C)nnc3s2)cc1Cl`, the Potency was 9.28 µM (active). In the case of `Cc1ccc(OCCNC(=O)CN2C(=O)NC3(CCCC3)C2=O)cc1`, the Potency was “inactive”. For `COc1cccc(-c2cccc(NC(=O)C3CCN(C4CCC4)CC3)c2)c1`, the Potency was “inactive”. For `COc1ccc(N(C)C(=O)CCS(=O)(=O)c2cccc3nsnc23)cc1`, the Potency was “inactive”. With `O=C(COC(=O)CCc1nc2ccccc2c(=O)[nH]1)Nc1ccc(N2CCOCC2)cc1` the Potency was “inactive”. With `Cc1nnc(Sc2nc3c(c(=O)[nH]c(=O)n3C)n2Cc2ccccc2)s1` the Potency was “inactive”. With `Cn1c(=O)c2c(nc(SCCNS(=O)(=O)c3ccccc3)n2C)n(C)c1=O` the Potency was 14.7 µM (active). In the case of `CCCc1nnc(NC(=O)CCC(=O)NC2CC2)s1`, the Potency was “inactive”. In the case of `CCOc1ccc2[nH]c(=O)c(CN(CCCO)S(=O)(=O)c3ccc(F)cc3)cc2c1`, the Potency was “inactive”. In the case of `O=[N+]([O-])c1ccc(N2CCN(c3ccc(F)cc3)CC2)cn1`, the Potency was “inactive”. With `CCCCn1c(SCC(=O)N2CCOCC2)nc2c1c(=O)n(C)c(=O)n2C` the Potency was 11.7 µM (active). For `CC(NCC(=O)Nc1cc(Cl)cc(Cl)c1)c1ccccc1` (stereo not given), the Potency was “inactive”. In the case of `COc1ccc(CNC(=O)COc2ccccc2C(=O)c2cnn(-c3ccccc3)c2)cc1OC`, the Potency was “inactive”. For `CC(=O)NC1(c2cccc(F)c2)CCN(CC(=O)NC(C)C)CC1`, the Potency was 1.85 µM (active). For `COc1ccc(C(=O)NCC(c2ccco2)N2CCc3ccccc32)cc1OC` (stereo not given), the Potency was “inactive”. For `Cn1c(CNC(=O)c2ccco2)nnc1SCC(=O)N1CCN(c2ccccc2)CC1`, the Potency was “inactive”. With `CC(C)OCC(O)CN1CCN(C(c2ccccc2)c2ccccc2)CC1` (stereo not given) the Potency was “inactive”. In the case of `Cc1cccc(NC(=O)CN2CCN(C(=O)C3CCN(C(=O)/C=C/c4ccccc4)CC3)CC2)c1C`, the Potency was “inactive”. With `COc1ccc(C)cc1Nc1n[n+](-c2ccccc2)c(-c2cccc(Cl)c2Cl)s1` the Potency was 13.1 µM (active). In the case of `Cc1c2cnn(CC(=O)NCCCN3CC(C)CC(C)C3)c(=O)c2c(C)n1Cc1ccc(Cl)cc1` (stereo not given), the Potency was “inactive”. For `COc1ccc(NC(=S)N2CCCC(CO)C2)c(OC)c1` (stereo not given), the Potency was “inactive”. For `CC(CCc1ccccc1)NC(=O)c1cnc(Cl)c(Cl)c1` (stereo not given), the Potency was “inactive”. For `O=C(CSc1ccccc1)Nc1nnc(/C=C/c2ccccc2)s1`, the Potency was “inactive”. For `CCN(CC)c1ccc(S(=O)(=O)N2CCCCC2)cc1NC(=O)C1=COCCO1`, the Potency was 10.4 µM (active). With `COc1cccc(-c2coc3cc4oc(=O)c(CC(=O)O)c(C)c4cc23)c1` the Potency was “inactive”. With `CCOc1ccc(NC(=O)C/C(C)=N/NC(=O)Cc2cccs2)cc1` the Potency was “inactive”.
